From PubChem BioAssay
Where “and” joins values, the source holds several entries; their conditions need not be identical. Identical values can stand only once. Calls of active or inactive are those of the source. Cut-off read from the data, not from the text of the source, unless noted: active = parasite load remaining mostly below about 12% (no sharp cut-off); inactive = mostly above about 10%.

Assay: hESC survival regulators, cell-based (AID 493140; call rule not given here;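 note: cells exposed to compounds for four days before counting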)
Details: human embryonic stem cell survival screen; stronger effect = higher value

SMILES	survival
N[C@@H](Cc1cc(I)c(Oc2ccc(O)c(I)c2)c(I)c1)C(=O)O	4.58 (inactive)
Cc1cc(C(C)(C)CC(C)(C)C)ccc1OCCOCC[N+](C)(C)Cc1ccccc1	0.167 (inactive)
C=C1c2c(Cl)ccc(O)c2C(O)=C2C(=O)[C@]3(O)C(O)=C(C(N)=O)C(=O)[C@@H](N(C)C)[C@@H]3[C@@H](O)[C@H]12	6.83 (inactive)
CC(CN(C)C)CN1c2ccccc2Sc2ccccc21 (centres undefined)	1.08 (inactive)
CC(C(=O)O)c1ccc(N2Cc3ccccc3C2=O)cc1 (centres undefined)	4.83 (inactive)
CN1CCc2c(c3ccccc3n2Cc2ccccc2)C1	3.25 (inactive)
COc1cc2c(cc1OC)-c1cc3ccc(OC)c(OC)c3c[n+]1CC2	1.83 (inactive)
NC(N)=NCCCCN=C(N)N	5.58 (inactive)
CC1(C)S[C@@H]2[C@H](NC(=O)Cc3ccccc3)C(=O)N2[C@H]1C(=O)O	5.08 (inactive)
CN(C)CCOC(c1ccccc1)c1ccccc1 (tested in a mixture with another compound)	24.5 (inactive)
Oc1cc(O)c2c(c1)O[C@H](c1ccc(O)c(O)c1)[C@@H](O)C2	6.17 (inactive) and 8.75 (inactive)
COc1cc(S(C)=O)ccc1-c1nc2ncccc2[nH]1 (centres undefined)	5.5 (inactive)
CC(=O)Oc1ccccc1C(=O)Oc1ccccc1C(=O)O	16.8 (inactive)
COC(=O)[C@H]1[C@H]2C[C@H]3c4[nH]c5ccccc5c4CCN3C[C@H]2CC[C@@H]1O	5.58 (inactive)

Assay: liver-stage malaria parasite growth inhibition, primary screen, cell-based, HepG2, luciferase luminescence, HepG2 viability (AID 624349);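 note: 100% = mean of DMSO negative control wells on the same plate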
Details: P. berghei liver stage in HepG2, luciferase luminescence, concentration not given here; parasite load remaining: stronger effect = lower value; viability: measured here: HepG2 viability without parasites

SMILES	parasite load remaining	viability
NC(=O)c1ccc[n+]([C@@H]2O[C@H](COP(=O)([O-])OP(=O)(O)OC[C@H]3O[C@@H](n4cnc5c(N)ncnc54)[C@H](O)[C@@H]3O)[C@@H](O)[C@H]2O)c1	87.2% (inactive) and 76.6% (inactive)	103% and 92.6%
NCCCCN=C(N)N	166% (inactive)	87.2%
N[C@@H](Cc1cc(I)c(Oc2ccc(O)c(I)c2)c(I)c1)C(=O)O	78.5% (inactive) and 158% (inactive) and 41% (inactive)	96% and 73% and 101%
Cc1cc(C(C)(C)CC(C)(C)C)ccc1OCCOCC[N+](C)(C)Cc1ccccc1	26.8% (inactive) and 101% (inactive) and 11.6% (inactive)	87.1% and 82% and 145%
CC(=O)N1CCN(c2ccc(OCC3CO[C@](Cn4ccnc4)(c4ccc(Cl)cc4Cl)O3)cc2)CC1 (some centres undefined)	15.3% (inactive) and 4.75% (inactive)	65.5% and 60%
NCCCCC(=O)O	89.3% (inactive)	71.9%
CN[C@H](CC(=O)O)C(=O)O	161% (inactive)	83.1%
CN1CCc2cccc3c2C1Cc1ccc(O)c(O)c1-3 (centres undefined)	9.7% (inactive) and 18.2% (inactive)	65% and 86.9%
C=C1c2c(Cl)ccc(O)c2C(O)=C2C(=O)[C@]3(O)C(O)=C(C(N)=O)C(=O)[C@@H](N(C)C)[C@@H]3[C@@H](O)[C@H]12	145% (inactive) and 78.4% (inactive) and 31.4% (inactive)	71.2% and 75.1% and 92.1%
CC(CN(C)C)CN1c2ccccc2Sc2ccccc21 (centres undefined)	56% (inactive) and 101% (inactive) and 20% (inactive)	86.7% and 71.6% and 86.5%
CC(C(=O)O)c1ccc(N2Cc3ccccc3C2=O)cc1 (centres undefined)	132% (inactive) and 273% (inactive) and 101% (inactive)	95.7% and 78.1% and 95.5%
CN1CCc2c(c3ccccc3n2Cc2ccccc2)C1	52.3% (inactive) and 141% (inactive) and 69.3% (inactive)	99% and 73.4% and 70.8%
COc1cc2c(cc1OC)-c1cc3ccc(OC)c(OC)c3c[n+]1CC2	110% (inactive) and 92.2% (inactive) and 65.3% (inactive)	114% and 73.3% and 79.6%
NC(N)=NCCCCN=C(N)N	111% (inactive)	108%
Cc1cc(/C=C/c2ccc3cc(N(C)C)ccc3[n+]2C)c(C)n1-c1ccccc1	0.35% (inactive) and 0.64% (inactive)	46.6% and 62.4%
NCCSSCCN	165% (inactive)	85.4%
CC1(C)S[C@@H]2[C@H](NC(=O)Cc3ccccc3)C(=O)N2[C@H]1C(=O)O	73.8% (inactive) and 85.4% (inactive) and 69.6% (inactive)	70.9% and 69.6% and 97.7%
Oc1cc(O)c2c(c1)O[C@H](c1ccc(O)c(O)c1)[C@@H](O)C2	116% (inactive)	105%
C1N2CN3CN1CN(C2)C3	80.4% (inactive) and 31.8% (inactive)	76.7% and 89.4%
COc1cc(S(C)=O)ccc1-c1nc2ncccc2[nH]1 (centres undefined)	107% (inactive)	101%
CC(=O)Oc1ccccc1C(=O)Oc1ccccc1C(=O)O	36.8% (inactive) and 92.5% (inactive)	53.8% and 90.5%
NCCCS(=O)(=O)O	106% (inactive)	72.2%
COC(=O)[C@H]1[C@H]2C[C@H]3c4[nH]c5ccccc5c4CCN3C[C@H]2CC[C@@H]1O	79.9% (inactive) and 65.8% (inactive)	101% and 78.6%
Nc1nc(/C(=C/CC(=O)O)C(=O)N[C@@H]2C(=O)N3C(C(=O)O)=CCS[C@H]23)cs1	145% (inactive) and 53% (inactive)	95.5% and 96.5%
C[N+](C)(C)CC(O)CC(=O)O (centres undefined)	33.4% (inactive)	63.9%
